Results taken from PubChem BioAssay (NCATS).
Results filed as inconclusive are left out. The source made the active and inactive calls. The call rests on the fitted dose curve; in most records, active means well fitted inhibition curve with a large enough effect; inconclusive means small, poorly fitted or top-dose-only effect; inactive means flat fitted curve, though single readings scatter. Residues, ends and D or L forms follow the SMILES beside them. *: point of attachment. Cbz = O=C(OCc1ccccc1)*

system: Zika virus NS2B-NS3 protease; assay: Primary screen GU AMC qHTS for Zika virus inhibitors (AID 1347154); settings: Zika NS2B-NS3 unlinked protease, AMC fluorogenic substrate; series mostly up to 54.1 µM; activity change, negative = inhibition: at the top concentration; further: nearly all actives have a fitted effect of over 70% in size;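 on activity change, negative = inhibition: 0% = no-inhibitor control and -100% = no-enzyme control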
In short: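 Unlinked Zika NS2B hydrophilic domain–NS3 protease complex at 25 nM in 10 mM Tris-HCl pH 8.0, 0.01% Tween 20, with an AMC peptide substrate. Fluorescence change (340/450 nm) over 15 min at room temperature, normalized to controls, fitted to 4-parameter Hill.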
Potency means the concentration at half of the fitted maximal effect.

Structure (SMILES) | Potency | activity change, negative = inhibition
OC1(c2ccc(Cl)cc2)CCN(Cc2c[nH]c3ccccc23)CC1 | inactive | 
Cn1cc(C(=O)OCC2CCN(CCNS(C)(=O)=O)CC2)c2ccccc21 |  | 8.06% (inactive)
NCCS(=O)O |  | 15% (inactive)
C=C1C(=O)O[C@@H]2[C@H]3O[C@]3(C)CCC=C(C)CC[C@@H]12 |  | -1.15% (inactive)
O=C(O)C1=CCCNC1 | inactive | 
CC(N)(C(=O)O)c1ccc(C(=O)O)cc1 (configuration not stated) |  | 10.4% (inactive)
CCCCCCCCCCC(C)(C)C(=O)Nc1c(OC)cc(OC)cc1OC |  | -3.74% (inactive)
N#Cc1cc2nc(O)c(O)nc2cc1[N+](=O)[O-] |  | 16.3% (inactive)
N[C@@H](CS(=O)O)C(=O)O | inactive | 
CC(C)NC[C@H](O)COc1cccc2ccccc12 | inactive | 
CNCCNS(=O)(=O)c1cccc2cnccc12 |  | 11.8% (inactive)
COc1cc(CC(=O)O)ccc1O |  | -1.29% (inactive)
COc1ccc(CCN(C)CCc2ccc(OC)c(OC)c2)cc1OC | inactive | 
COc1ccc(NC(=O)c2ccc(-c3ccc(-c4noc(C)n4)cc3C)cc2)cc1N1CCN(C)CC1 |  | 14.7% (inactive)
Cc1nc2c(OCc3ccccc3)cccn2c1CC#N |  | 4.75% (inactive)
CC(=O)N[C@@H](Cc1c[nH]c2ccccc12)C(=O)OCc1cc(C(F)(F)F)cc(C(F)(F)F)c1 |  | -3.99% (inactive)
N[C@H](C(=O)O)c1cc(O)cc(O)c1 | inactive | 
O=C(O)c1cccnc1C(=O)O |  | 2.29% (inactive)
O=C(O)c1ccccc1Nc1ccccc1 | inactive | 

Structure (SMILES) | Potency | activity change, negative = inhibition
CCCCOc1cc(CC2CNC(=O)N2)ccc1OC (configuration not stated) |  | 14.5% [at 104 µM] (inactive)
N[C@H](C(=O)O)[C@H]1C[C@@H]1C(=O)O |  | 10% (inactive)
N=C(N)SCCc1cnc[nH]1 | inactive | 
CCCn1c(=O)c(C)cn2nc(N)nc12 | 26.7 µM (active) | 
CCCCCCCCCCC/C=C\C(C)(C)/C=C\CCCC(=O)O |  | 13.4% [at 6.83 µM] (inactive)
NCCCCN=C(N)N | inactive | 
CSC(=N)N |  | 1.56% (inactive)
Nc1ccc(CCNc2ncnc3c2ncn3C2OC(CO)C(O)C2O)cc1 (configuration not stated) |  | -2.34% (inactive)
C[C@@]1(C2CCCC2)Cc2cc(OCC(=O)O)c(Cl)c(Cl)c2C1=O |  | -1.67% (inactive)
O=C(O)C1=CCCN(CCON=C(c2ccccc2)c2ccccc2)C1 | inactive | 
O=[N+]([O-])c1cccc2cn[nH]c12 |  | -9.24% (inactive)
CCCn1c(=O)c2c(ncn2C)n(CCC)c1=O |  | 2.09% (inactive)
CCCn1c(=O)c2[nH]c(C3CCCC3)nc2n(CCC)c1=O | inactive | 
CCN(CC)CCOC(=O)c1cc(Cl)c(N)cc1OC |  | -2.13% (inactive)
CC(C)NCC(O)COc1ccc(CC(N)=O)cc1 (configuration not stated) |  | -7.52% (inactive)
CC1CCN(CC[C@H]2CCCN2S(=O)(=O)c2cccc(O)c2)CC1 |  | 2.22% (inactive)
CC(C)[C@H](NC(=O)OCc1ccccc1)C(=O)N[C@H](C=O)Cc1ccccc1 (Cbz-Val-Phe-aldehyde) |  | 5.84% (inactive)
CCN(CC)CCCCCCCCOC(=O)c1cc(OC)c(OC)c(OC)c1 | inactive | 
